Laboratory results from PubChem BioAssay.
Measured potencies and affinities stand elsewhere. Inconclusive results are not listed. The source made the active and inactive calls. Unless noted, the rule behind the calls is not given here.

Assays:
[1] = RMG-1 ovarian cancer cell viability loss – cherry-pick, dose response (AID 687029;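 active = signal drop whose fitted half-maximal concentration is at most twice the top valid dose, in every test run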;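 note: cells exposed to compound for 96 hours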)
[2] = IOSE-T80 viability loss, PAX8-independent line – cell-based, cherry-pick, selectivity assay for PAX8 inhibitor project, dose response (AID 687032;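 active = fitted half-maximal concentration for viability loss no higher than twice the top valid dose, in every repeat run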;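 note: cells exposed to compound for 96 h before reading; 0% = neutral control wells and -100% = 2 µM mitoxantrone kill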)
[3] = CMV-driven luciferase expression suppression in HEK293 – cell-based, luminescence, dry powder, counter-screen for Pax8 inhibitor project, dose response (AID 743020;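 active = signal-lowering compounds whose fitted half-maximal concentration is at or below twice the top tested dose in every run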;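 note: HEK293 cells stably expressing the CMV luciferase reporter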)
[4] = general cell-killing toxicity readout – plate reader, dry powder samples, cytotoxicity control for PAX8 inhibitor project, dose response (AID 743021)
[5] = OVCAR-3 cell viability loss – plate reader, dry powder samples, PAX8 inhibitor project, dose response (AID 743044); details: max activity: at 35 µM, hits give low values unless noted
[6] = toxicity toward immortalized ovarian surface epithelium – cell-based, plate reader, dry powder samples, cytotoxicity control for PAX8 inhibitor project, dose response (AID 743045);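 note: 0% = neutral control median and -100% = positive control median; more negative values mean more cell killing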
[7] = A2780 cell killing – plate reader, dry powder samples, cytotoxicity control, dose response (AID 743046);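 note: 0% = neutral control wells and -100% = cytotoxic reference compound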
[8] = OVCAR8 cell viability loss – plate reader, dry powder samples, PAX8 project, dose response (AID 743197)

O=C(C[C@@H]1CC[C@@H]2[C@H](COC[C@H](O)CN2Cc2ccc3c(c2)OCO3)O1)Nc1ccc(-c2ccccc2)cc1
inactive: outcome [1] | outcome [2] | outcome [3] | outcome [4] | max activity [5] 25.3% [at 0.5 µM, hits give low values] | outcome [6] | outcome [7] | outcome [8]

C[C@H]1CCCCO[C@H](CN(C)C(=O)Nc2ccc(C(F)(F)F)cc2)[C@@H](C)CN([C@@H](C)CO)C(=O)c2cc(NS(=O)(=O)c3ccccc3)ccc2O1
inactive: outcome [1] | outcome [2] | outcome [3] | outcome [4] | max activity [5] -16.1% [at 8 µM, hits give low values] | outcome [6] | outcome [7]

O=C(C[C@@H]1CC[C@@H]2[C@H](COC[C@@H](O)CN2C(=O)Nc2ccc(Cl)c(Cl)c2)O1)NCc1ccc(Cl)cc1
inactive: outcome [1] | outcome [2] | outcome [3] | outcome [4] | outcome [6]

Cc1noc(C)c1S(=O)(=O)Nc1ccc2c(c1)C(=O)N([C@H](C)CO)C[C@@H](C)[C@@H](CN(C)Cc1ccc(C(F)(F)F)cc1)OCCCC[C@H](C)O2
inactive: outcome [1] | outcome [2] | outcome [3] | outcome [4] | outcome [6] | outcome [7]

C[C@@H]1CN([C@H](C)CO)C(=O)c2c(c3ccccc3n2C)-c2ccccc2CO[C@H]1CN(C)S(=O)(=O)c1ccc(C(F)(F)F)cc1
inactive: outcome [1] | outcome [2] | outcome [3] | outcome [4] | outcome [6]

C[C@@H]1CCCCO[C@H](CN(C)Cc2ccc(Cl)c(Cl)c2)[C@@H](C)CN([C@@H](C)CO)C(=O)c2cc(NC(=O)Cc3ccccc3)ccc2O1
inactive: outcome [1] | outcome [2] | outcome [3] | outcome [4] | outcome [6] | outcome [7]

O=C(c1cc(-c2cccs2)on1)N1CCN(C(c2ccccc2)c2ccccc2)CC1
inactive: outcome [1] | outcome [2] | outcome [3] | outcome [4] | outcome [6] | outcome [7]

C[C@@H]1CN([C@@H](C)CO)C(=O)Cc2cc(NC(=O)Nc3ccc(C(F)(F)F)cc3)ccc2O[C@H]1CN(C)Cc1ccc2c(c1)OCO2
inactive: outcome [1] | outcome [2] | outcome [3] | outcome [4] | outcome [6] | outcome [7]

C[C@H]1CCCCO[C@@H](CN(C)Cc2ccc(C(F)(F)F)cc2)[C@@H](C)CN([C@@H](C)CO)C(=O)c2cc(NC(=O)Nc3ccc4c(c3)OCO4)ccc2O1
inactive: outcome [1] | outcome [2] | outcome [3] | outcome [4] | outcome [6] | outcome [7]

C[C@@H]1CCCCO[C@H](CN(C)Cc2ccc(C(F)(F)F)cc2)[C@H](C)CN([C@H](C)CO)C(=O)c2cc(NC(=O)Cc3ccccc3)ccc2O1
inactive: outcome [1] | outcome [2] | outcome [3] | outcome [4] | outcome [6] | outcome [7]

COc1ccccc1S(=O)(=O)N(C)C[C@H]1Oc2cc(C#CCC3CCCC3)ccc2S(=O)(=O)N([C@H](C)CO)C[C@H]1C
inactive: outcome [1] | outcome [2] | outcome [3] | outcome [4] | outcome [6]

CCCC#Cc1ccc([C@H]2[C@@H](CO)N3CCCCN(S(=O)(=O)Cc4ccccc4)C[C@H]23)cc1
inactive: outcome [1] | outcome [2] | outcome [3] | outcome [4] | outcome [6] | outcome [7]

CCc1ccc(/C=C2\SC(=S)N(CCCC(=O)N(CCO)c3ccccc3)C2=O)cc1
inactive: outcome [1] | outcome [2] | outcome [3] | outcome [4] | outcome [6] | outcome [7]

Cc1ccc(S(=O)(=O)Nc2ccc3c(c2)C(=O)N([C@@H](C)CO)C[C@H](C)[C@@H](CN(C)Cc2ccc(C(F)(F)F)cc2)OCCCC[C@H](C)O3)cc1
inactive: outcome [1] | outcome [2] | outcome [3] | outcome [4] | outcome [6]

C[C@H]1CCCCO[C@@H](CN(C)Cc2ccc(C(F)(F)F)cc2)[C@@H](C)CN([C@@H](C)CO)C(=O)c2cc(NS(=O)(=O)c3ccccc3)ccc2O1
inactive: outcome [1] | outcome [2] | outcome [3] | outcome [4] | outcome [6] | outcome [7]

Cc1cccc(S(=O)(=O)N2CCCCN3[C@H](CO)[C@H](c4ccc(C#C[C@H](C)O)cc4)[C@H]3C2)c1
inactive: outcome [1] | outcome [2] | outcome [3] | outcome [4] | outcome [6] | outcome [7]

COc1cccc2sc(N(CCCN(C)C)C(=O)CCS(=O)(=O)c3ccccc3)nc12
inactive: outcome [1] | outcome [2] | outcome [3] | outcome [4] | outcome [6] | outcome [7]

Cc1ccc(S(=O)(=O)N(C)C[C@H]2OCCCC[C@H](C)Oc3ccc(NS(=O)(=O)c4ccc(F)cc4)cc3C(=O)N([C@H](C)CO)C[C@@H]2C)cc1
inactive: outcome [1] | outcome [2] | outcome [3] | outcome [4] | outcome [6] | outcome [7]

C[C@@H]1CN([C@@H](C)CO)C(=O)c2cc(NS(=O)(=O)c3ccc(F)cc3)ccc2O[C@@H](C)CCCCO[C@@H]1CN(C)Cc1ccc(C(F)(F)F)cc1
inactive: outcome [1] | outcome [2] | outcome [3] | outcome [4] | outcome [6]

COc1ccc(S(=O)(=O)Nc2ccc3c(c2)C(=O)N([C@H](C)CO)C[C@@H](C)[C@H](CN(C)S(=O)(=O)c2ccc(Cl)cc2)OCCCC[C@H](C)O3)cc1
inactive: outcome [1] | outcome [2] | outcome [3] | outcome [4] | outcome [6] | outcome [7]

Cc1ccc(S(=O)(=O)Nc2ccc3c(c2)C(=O)N([C@@H](C)CO)C[C@H](C)[C@@H](CN(C)Cc2ccc(C(F)(F)F)cc2)OCCCC[C@@H](C)O3)cc1
inactive: outcome [1] | outcome [2] | outcome [3] | outcome [4] | outcome [6] | outcome [7]

C[C@@H]1CN([C@H](C)CO)C(=O)c2cc(NC(=O)Nc3ccc(C(F)(F)F)cc3)ccc2O[C@@H](C)CCCCO[C@H]1CN(C)C(=O)Nc1ccc(C(F)(F)F)cc1
inactive: outcome [1] | outcome [2] | outcome [3] | outcome [4] | outcome [6]

OC[C@@H]1[C@H](c2ccc(-c3ccc(F)cc3)cc2)[C@@H]2CN(CCC(F)(F)F)CCCCN12
inactive: outcome [1] | outcome [2] | outcome [3] | outcome [4] | outcome [6] | outcome [7]

COc1ccc(-c2ccc3c(c2)[C@@H]2[C@@H](CCN2C(=O)C2CCCCC2)[C@H](CO)N3C)cc1
inactive: outcome [1] | outcome [2] | outcome [3] | outcome [4] | outcome [6]

C[C@@H]1CCCCO[C@@H](CN(C)Cc2ccc(C(F)(F)F)cc2)[C@H](C)CN([C@@H](C)CO)C(=O)c2cc(NC(=O)NC3CCCCC3)ccc2O1
inactive: outcome [1] | outcome [2] | outcome [3] | outcome [4] | outcome [6] | outcome [7]

O=C1CN(S(=O)(=O)Cc2ccccc2)C[C@@H]2[C@@H](c3ccc(C#CC4CC4)cc3)[C@@H](CO)N12
inactive: outcome [1] | outcome [2] | outcome [3] | outcome [4] | outcome [6] | activity change, negative = cytotoxicity [7] 19% [at 8 µM]
